This is one part of a sample in which hits are shown more often than they occur.
FBPA Giardia inh = blocks Giardia fructose-bisphosphate aldolase activity. Potency, µM (series often up to 59.6 µM), for inactives: at the highest dose activity, negative = inhibition, usual class: inhibitors. purified Giardia FBPA. A8B2U2. hit rate 0.71% among 290,000; note: potency is the fitted concentration of half-maximal effect; % is set by controls: 0 for no effect and ±100 for the full control effect; nearly all actives have a fitted effect of over 55% in size
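40 nM FBPA preincubated 10 min at RT with compound (up to 57.5 uM final), then substrate plus GAPDH/TPI/NAD/arsenate coupling and diaphorase/resazurin added. Fluorescence read after 20 min at RT, 525/598 nm.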
Shiga toxin inh = inhibitors of Shiga toxin in Vero cells | Vero cells, Shiga toxin protein synthesis inhibition reporter | inhibition, % at 38.7 µM | hit rate 9.2% among 290,000; in the data active = inhibition mostly above about 28%, no sharp cut-off; inactive = mostly below about 43%; note: 0% is about no effect
LmPK inh = blocks Leishmania mexicana pyruvate kinase activity. purified LmPK, Kinase-Glo ATP luminescence, 1 h. Potency, µM (titrated, usually from 57.5 µM), inactives show at the highest dose activity change, negative = inhibition, most hits filed as inhibitors. hit rate 0.37% among 290,000. AID 1721; note: potency is the fitted concentration of half-maximal effect; % is set by controls: 0 for no effect and ±100 for the full control effect
Target sequence (Q27686 whole entry, looked up): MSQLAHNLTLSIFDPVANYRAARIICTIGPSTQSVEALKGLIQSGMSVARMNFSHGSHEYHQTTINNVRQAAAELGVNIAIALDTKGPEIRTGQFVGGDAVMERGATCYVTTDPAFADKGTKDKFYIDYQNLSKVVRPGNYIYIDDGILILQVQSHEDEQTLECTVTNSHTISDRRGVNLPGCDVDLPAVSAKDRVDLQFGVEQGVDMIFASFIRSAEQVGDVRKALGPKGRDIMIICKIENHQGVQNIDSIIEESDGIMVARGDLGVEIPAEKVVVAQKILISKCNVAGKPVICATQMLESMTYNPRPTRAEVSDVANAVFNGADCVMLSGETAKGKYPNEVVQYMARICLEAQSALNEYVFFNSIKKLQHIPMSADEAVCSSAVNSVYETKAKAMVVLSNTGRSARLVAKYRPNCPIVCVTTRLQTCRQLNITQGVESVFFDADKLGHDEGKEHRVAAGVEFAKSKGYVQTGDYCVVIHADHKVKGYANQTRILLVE
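ATP generated from ADP (0.1 mM) and PEP (0.5 mM) by 0.1 nM LmPK over 1 h at room temperature (pH 7.2 imidazole buffer) was detected by coupled luciferase luminescence. Values were normalized to uninhibited and no-enzyme wells.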
Tb PYK inh = inhibitors of Trypanosoma brucei pyruvate kinase. Potency, µM (top dose mostly 76.8 µM), for the others: top-dose activity, negative = inhibition, usual class: inhibitors. AID 624173. Q57TT1. hit rate 0.12% among 410,000. TbPYK enzyme, Kinase-Glo Plus ATP luminescence, 45 min; note: potency is the fitted concentration of half-maximal effect; % is set by controls: 0 for no effect and ±100 for the full control effect; nearly all actives have a fitted effect of over 50% in size
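Activity of T. brucei pyruvate kinase was followed by Kinase-Glo Plus luminescence after the enzyme reacted 45 min at room temperature with 130 uM ADP (final) and substrate. Test compounds were added before ADP at multiple concentrations.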
RE007 growth inh = less growth of the S. pombe RE007 Vpr strain; S. pombe RE007 Vpr strain, BacTiter-Glo ATP luminescence, 24 h; Potency, µM (doses to about 92.2 µM), without a hit: top-dose activity change, negative = less growth, most hits filed as inhibitors; hit rate 0.21% among 360,000; active = well fitted falling curve with a large enough effect; inconclusive = small, poorly fitted or top-dose-only effect; inactive = no such curve, though single readings can be large or run the other way; note: potency is the fitted concentration of half-maximal effect; % is set by controls: 0 for no effect and ±100 for the full control effect; nearly all actives have a fitted effect of over 50% in size
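Fission yeast RE007 carrying one integrated HIV-1 vpr copy, seeded at OD 0.01 in PMG+AL medium with 23 nL pinned compound. Grown 24 h at 30 degrees; viability read by BacTiter-Glo luminescence after 5 min.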
CHX counter = counter-screen hit for Shiga toxin inhibitors, cycloheximide | cell reporter, cycloheximide protein synthesis inhibition counterscreen | max response, % | hit rate 12% among 300,000 | AID 2314; in the data active = max response mostly above about 13%, no sharp cut-off; inactive = mostly below about 14%; note: read at 38.3 µM for the half of the compounds with a filed dose; 0% is about no effect
Starred values were filed as active, the others as inactive; u = inconclusive; x = no result shown; + = active, no number; [ ] = remark or other dose. Unless noted, calls come from the whole dose curve; as a rule, active = well fitted curve in the direction sought with a large enough effect; inconclusive = small, poorly fitted or top-dose-only effect, or another doubt; inactive = no such curve, though single readings can be large; an effect the other way counts as inactive or inconclusive.

SMILES | FBPA Giardia inh | Shiga toxin inh | LmPK inh | Tb PYK inh | RE007 growth inh | CHX counter
O=C(CC1N=C2c3ccccc3N=C(SCc3ccccc3Cl)N2C1=O)NC1CCCCC1 (configuration not stated) | x | x | x | 2% | x | x
CCN(CC)C(=O)C(=O)Nc1ccc(F)c(Cl)c1 | 6% | 88* | -18% | 1% | 3% | 28*
Cc1ccc(NC(=O)ON=C2CCCC2)cc1 | 3% | + | -2% | 1% | -8% | 55*
COc1ccc(C(=O)O/N=C(\C)c2ccccc2)cc1 | -6% | 21 | 6.3µM* | 13µM* | -1% | 16
CS(=O)(=O)NN1C(=O)c2ccccc2NC1c1cc2ccccc2nc1Cl (configuration not stated) | 0% | -8 | 4% | 4% | 7% | 16*
Clc1ccc(Cl)c(-c2nc(-c3ccncc3)no2)c1 | 2% | x | 10% | -4% | -11% | -2
CCNC(=O)N(C)c1c(CC)nc2ccc(C(=O)N3CCN(C(=O)c4ccco4)CC3)cn12 | x | x | x | 1% | -15% | x
Cc1cc(C)n2nc(CNC(=O)c3ccc(Cl)cc3)nc2n1 | x | x | x | 1% | x | x
CCn1nnnc1SCC(=O)c1ccc(NC(C)=O)cc1 | -5% | 23 | -3% | 1% | 11% | 22
COc1ccccc1CC(=O)NCc1ccc2c(c1)OCO2 | -1% | 29* | 2% | 1% | 6% | 16*
CCOC(=O)c1ccccc1NC(=O)CSc1ccc(-c2sc(C)nc2C)nn1 | x | x | x | 1% | x | x
Cc1ccc(NC(=O)C(=O)C2C(=O)Nc3ccccc32)cc1 (configuration not stated) | 1% | 22 | -7% | -4% | 3% | 11*
Cc1ccc(OCc2cc(C(=O)NCC(C)(C)N3CCOCC3)no2)cc1C | x | -20 | -8% | 5% | -19% | -2
O=C(NCc1ccccc1Cl)c1ccc[nH]1 | -10% | -2 | 3% | -5% | -9% | -3
C/C(CC(=O)Nc1ccccn1)=N\NC(=O)c1ccccc1 | 0% | 21 | -4% | x | x | 30*
O=C(NCCc1ccccc1)c1ccc2c(c1)N(Cc1ccccc1)C(=O)c1ccccc1S2=O (configuration not stated) | x | x | x | -5% | x | x
COCCn1c(C(C)C)nc2oc3ccccc3c(=O)c2c1=O | -6% | -3 | 1% | 3% | 16% | 8
CCOc1ccccc1NS(=O)(=O)c1ccc2c(c1)CC(C)N2C(=O)C1CC1 (configuration not stated) | x | x | x | -22% | x | x
CN(C)/C=C/C(=O)c1cnc(-c2ccc(Cl)cc2)s1 | 2% | 97* | -13% | -3% | 2% | 51*
COCCn1c(C)cc(/C=C2/NC(=O)N(Cc3ccc(C)cc3)C2=O)c1C | -8% | 48 | 0% | -6% | -7% | 12
COc1cccc(N2C(=O)CSC23C(=O)N(CC(=O)Nc2cccc(Cl)c2)c2ccccc23)c1 (configuration not stated) | x | x | x | -5% | x | x
O=C(Cc1ccccc1)NCCSCc1ccco1 | 1% | 13 | 1% | 6% | 0% | 12
COc1ccc2nc3sc(C(=O)N4CCN(c5ccc(F)cc5)CC4)cc3cc2c1 | x | x | x | 0% | x | x
COc1ccc(C(=O)Nc2ccc3[nH]ncc3c2)cc1 | -5% | 53* | -5% | 0% | -2% | 19*
Cn1c(C(=O)N2CCCCCC2)cc2c(=O)n(C)c3ccccc3c21 | -14% | 35 | 0% | 2% | -12% | 20*
SMILES | FBPA Giardia inh | Shiga toxin inh | LmPK inh | Tb PYK inh | RE007 growth inh | CHX counter
CN(C)c1ccc(-n2cccc2/C=C/[N+](=O)[O-])cc1 | -3% | -15 | 2% | 3% | u | -6
O=C1NC(=O)C(=Cc2ccc(Sc3ccccc3)o2)C(=O)N1 | -19% | 34 | u | 40µM* | 0% | 20*
O=C(NC1CC(=O)N(c2cccc(F)c2)C1)c1cc2ccccc2o1 (configuration not stated) | x | x | x | -12% | x | x
Cc1ccc(OCc2cc(C(=O)N(C)Cc3cnc4ccccn34)no2)cc1C | -6% | 33 | -4% | -22% | -1% | 20*
O=C(Nc1ccc(OC(F)(F)F)cc1)c1cc2ccccn2n1 | x | x | x | -4% | x | x
Cc1cc(C(=O)Nc2sc3c(c2C#N)CCC(C(C)(C)C)C3)no1 (configuration not stated) | 2% | -1 | 20% | -3% | 4% | 1
NC(=O)c1ccsc1NC(=O)c1cccs1 | x | x | x | 51% | 4% | x
CCOc1ccc(N2C(=O)CC(SCc3nc4ccccc4[nH]3)C2=O)cc1 (configuration not stated) | -17% | 10 | 2% | 5% | 10µM* | 8
Cc1c(C(=O)O)cnc2cc(-c3ccc(Cl)cc3)nn12 | 7% | 30 | -23% | 1% | -10% | 16*
COc1ccc(CC(=O)N2CCC(c3ccccc3)C2)cc1 (configuration not stated) | 0% | 56* | 0% | 0% | 0% | 23*
CCc1ccc(Nc2nc(-c3cc4cccc(OC)c4oc3=O)c(CC)s2)cc1 | x | x | x | -2% | x | x
O=C(CC12CC3CC(CC(C3)C1)C2)Nc1nncs1 | 12% | -15 | -1% | -1% | 15% | -2
Cc1c(C(=O)NC2CCCc3ccccc32)cccc1[N+](=O)[O-] (configuration not stated) | 5% | 12 | -1% | 2% | 4% | 10
COC(=O)c1sc(NC(=O)C(C)C)c(C(=O)OC)c1C | 20% | 16 | -1% | 3% | 7% | 40*
COc1ccc(CCNC(=O)CCn2c(=O)c3ccccc3n(Cc3ccccc3C)c2=O)cc1OC | x | x | x | 1% | x | x
CC(C)(C)c1ccc(-c2cc(C(=O)NNC(=O)Nc3ccccc3)c3ccccc3n2)cc1 | -6% | 39 | 2% | 4% | -25% | 22*
CC(C)(C)SCCNC(=O)/C=C/c1ccc([N+](=O)[O-])cc1 | -4% | 33* | 0% | 5% | -4% | 21*
O=C(c1ccc(F)cc1)N1CCN(c2cnn(-c3ccccc3)c(=O)c2Cl)CC1 | 1% | 3 | 1% | -6% | 0% | -4
CC(/C=N/NC(=O)CSc1ccccn1)=C\c1ccc(C(C)C)cc1 | -3% | + | 1% | 1% | 40% | 108*
Cc1ccc(OCc2cc(C(=O)N3CCN(C)C[C@@H]3c3ccccc3)no2)cc1C | 14% | 123* | 5% | 4% | 6% | 75*
CN1C(=O)c2ccc(N3CCCC3)cc2C1=O | -9% | 55* | 0% | -7% | -15% | 15*
COc1ccc(C2=NN(CN3C(=O)C(=O)c4ccccc43)C(c3ccc(C)cc3)C2)cc1 (configuration not stated) | -8% | 78* | 8% | -11% | u | 25*
Cc1nc(Cl)c(Cl)n1CCOc1ccccc1 | -5% | -1 | 5% | 1% | 8% | 6
COc1cccc(C(=O)N/N=c2/oc3ccccc3cc2C(N)=O)c1 | -14% | -5 | 11% | 1% | 10% | -1
CCCCn1c(-c2csc3c2CCC(C)C3)n[nH]c1=S (configuration not stated) | 17% | -11 | 18µM* | u | -15% | -3
CC(C)(C)N(Cc1ccccc1)C(=O)COC(=O)CSc1ccc([N+](=O)[O-])cc1 | x | x | x | u | 20% | x

Compound activity: PubChem BioAssay, National Center for Advancing Translational Sciences (NCATS)
